Most compounds without a hit are left out; they make up all but 2.6% or so of the library.
Rce1 inhib: inhibitors of yeast Ras-converting enzyme; yeast membranes, quenched prenylated peptide cleavage fluorescence; 0.27% of 290,000 active; calls only;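 active = fall in fluorescence gain of 50% or more versus controls, with final raw signal at or below 3038400; inconclusive = same 50% fall but final raw signal above 3038400; inactive = fall in fluorescence gain under 50%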;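 also: plate controls were neutral control wells for no effect and wells lacking membranes for full effect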
ABHD5 PLIN5 PPI: blocks binding of human ABHD5 to perilipin-5 | Q00G26+Q8WTS1 | Split G. princeps luciferase complementation, luminescence, 4 h | inhibition, % at 4 µM | 0.78% of 360,000 active | AID 602281;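 active = inhibition above the mean inhibition across every tested compound plus 3 SD, cut at about 22% in these data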;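 also: 0% = DMSO only wells and the 100% control is not disclosed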
Target sequence (Q00G26 whole entry, looked up): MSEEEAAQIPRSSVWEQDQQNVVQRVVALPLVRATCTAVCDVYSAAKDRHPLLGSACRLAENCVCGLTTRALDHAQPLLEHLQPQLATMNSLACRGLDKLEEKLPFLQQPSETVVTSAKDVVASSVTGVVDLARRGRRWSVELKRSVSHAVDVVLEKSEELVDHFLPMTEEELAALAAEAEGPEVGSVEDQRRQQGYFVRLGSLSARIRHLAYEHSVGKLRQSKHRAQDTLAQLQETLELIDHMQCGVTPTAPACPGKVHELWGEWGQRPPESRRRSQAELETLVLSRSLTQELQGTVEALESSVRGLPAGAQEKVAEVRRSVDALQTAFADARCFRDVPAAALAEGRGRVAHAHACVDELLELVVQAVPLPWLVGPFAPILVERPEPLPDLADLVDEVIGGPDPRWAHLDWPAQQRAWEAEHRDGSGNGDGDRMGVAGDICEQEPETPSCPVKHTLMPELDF
Target sequence (Q8WTS1 whole entry, looked up): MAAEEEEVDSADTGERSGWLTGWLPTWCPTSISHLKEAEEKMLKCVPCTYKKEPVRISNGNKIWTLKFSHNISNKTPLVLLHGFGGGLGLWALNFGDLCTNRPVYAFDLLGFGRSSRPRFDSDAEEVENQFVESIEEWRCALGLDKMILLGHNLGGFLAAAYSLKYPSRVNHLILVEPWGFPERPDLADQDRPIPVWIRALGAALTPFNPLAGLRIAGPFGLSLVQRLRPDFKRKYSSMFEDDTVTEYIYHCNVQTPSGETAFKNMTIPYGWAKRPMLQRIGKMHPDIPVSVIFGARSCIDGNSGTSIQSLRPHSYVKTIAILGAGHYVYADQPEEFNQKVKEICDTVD
Platelet DG rel: platelet dense granule release activity; human platelet-rich plasma, SFLLRN dense granule ATP release, luminescence; inhibition, %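 (compounds screened at 7.5 µM in platelet-rich plasma)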; 0.22% of 300,000 active; AID 1663;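 active = mean replicate score, as percent of positive control, at or above 50; inconclusive = mean below 50 but at least one replicate at or above 50; inactive = mean and every replicate below 50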
PfM18AAP inh: blocks P. falciparum M18 aspartyl aminopeptidase | recombinant PfM18AAP, H-Glu-NHMec fluorogenic cleavage | inhibition, % at 7.35 µM | 1.2% of 290,000 active;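 active = inhibition above the campaign mean inhibition over all tested compounds plus 3 SD, cut at about 28% in these data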;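 also: 0% = plate median of test compound wells and 100% = 2 mM ZnCl2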
Granule exo inh: lytic granule exocytosis inhibition; inhibition, % at 10 µM; AID 651702; 0.66% of 360,000 active; TALL-104 LAMP-1 surface exposure, flow cytometry; cells stimulated with thapsigargin and PMA;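 active = inhibition above about 55%, limit read from the data; inconclusive = no clear call, values can overlap the other calls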
ABHD5 PLIN5 conf: confirmation of human ABHD5-PLIN5 interaction inhibitors. shares compounds with ABHD5 PLIN5 PPI. biochemical ABHD5-PLIN5 interaction, luminescence. inhibition, % at 4 µM. 67% of 2,200 active. AID 651612; in the data active = inhibition above about 23%;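 also: 0% = DMSO vehicle wells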
HNF4 split-luc: counter-screen for ABHD5-PLIN5 inhibitors: HNF4 split-luciferase; shares compounds with ABHD5 PLIN5 PPI; HNF4 dimerization, luminescence, biochemical; inhibition, % at 4 µM; 77% of 2,200 active; AID 651674;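 active = mean inhibition across replicate wells exceeding the computed hit threshold, cut at about 13% in these data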;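 also: light from luciferase halves that rejoin when HNF4 fusion proteins dimerize; 0% = DMSO only wells and the 100% control is not given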
Starred values were filed as active, the others as inactive; i = inactive; ? = inconclusive; . = no result shown.

SMILES | Rce1 inhib | ABHD5 PLIN5 PPI | Platelet DG rel | PfM18AAP inh | Granule exo inh | ABHD5 PLIN5 conf | HNF4 split-luc
CCn1c(SCC(=O)NCc2ccco2)nnc1-c1c[nH]c2ccccc12 | i | 4 | 5 | 12 | -3 | . | .
O=C(O)COc1ccccc1/C=C1\C(=O)Nc2ccc(Br)cc21 | i | 34* | 5 | 24 | 0 | 42* | 44*
CC1C/C(=C/c2cccn2C)C(=O)/C(=C/c2cccn2C)C1 (stereo not given) | i | 42* | 1 | -2 | 12 | 18 | 54*
CCN(CCCNC(=O)CNC(=O)Cn1cnc2ccccc2c1=O)c1ccccc1 | . | -4 | . | 11 | 1 | . | .
O=C(CCN1CCOCC1)c1ccc(N2CCCCC2)cc1 | . | 21 | . | . | 38 | . | .
NC(=S)N/N=C/c1coc2ccc(Br)cc2c1=O | . | 1 | 7 | 6 | -3 | . | .
CCOC(=O)C1CCCN(C(=O)c2cc(Nc3ccc(OC)c(OC)c3)nc3ccccc23)C1 (stereo not given) | i | 29* | 1 | 2 | -3 | 45* | 2
C=CCOC(=O)/C=C/C(=O)NC(N)=O | i | 35* | 9 | -55 | -4 | 57* | 55*
CCC(OC(=O)C1=Cc2ccccc2OC1)C(=O)NC1CCCC1 (stereo not given) | i | 0 | 0 | 1 | -5 | . | .
NC(=O)CCN1CCN(CCOC2Cc3cc(Cl)ccc3Sc3ccccc32)CC1 (stereo not given) | i | 25* | -4 | 2 | -3 | 22* | 6
Cc1ccc(NC(=O)c2cnccn2)c(Br)c1 | i | 100* | 8 | 0 | -3 | 2 | 1
Cc1c(C(=O)O)oc2ccc(S(=O)(=O)N3CCC(C)CC3)cc12 | . | 8 | . | 5 | -8 | . | .
Cc1ccc(-c2c(C#N)c(N)n(-c3ccc(Cl)cc3)c(=O)c2C#N)cc1 | . | -7 | . | . | 10 | . | .
O=C(Nc1ccccc1-c1nc2ccccc2[nH]1)c1ccc(S(=O)(=O)N2CCCCC2)cc1 | i | 9 | 14 | 2 | 0 | . | .
CC(=O)c1c(C)[nH]c(=S)c(C#N)c1-c1ccc(Cl)cc1 | i | -7 | -2 | -3 | 3 | . | .
O=c1c2ccccc2nc2c3ccccc3c(NCCN3CCOCC3)nn12 | i | . | -4 | -1 | . | . | .
COc1cc(C(=O)NCc2nnc(SCC(=O)Nc3cc(C)on3)o2)cc(OC)c1OC | i | -6 | 2 | 24 | -1 | . | .
O=C(CCCN1C(=O)S/C(=C/C=C/c2ccccc2)C1=O)Nc1ccc(C(=O)O)cc1 | i | 28* | -1 | 3 | -21 | 17 | 12
COc1ccccc1/C=C/C=N/n1c(-c2ccc(F)cc2)n[nH]c1=S | i | 52* | 7 | -5 | -2 | -14 | -8
Cc1cc(C)c(C(=O)/C=C/c2cccc3ccccc23)c(=O)[nH]1 | i | 54* | -14 | -9 | 2 | 64* | 61*
Cc1ccc(/C=C/C(=O)c2cc(Br)ccc2OC(=O)c2ccco2)cc1 | i | 74* | . | 7 | 3 | 95* | 74*
COC(=O)C1=C(C)N(Cc2ccco2)C(=O)/C1=C\c1ccc(N(C)C)cc1 | i | -3 | -4 | 5 | -3 | . | .
C=CCn1c(SCC(=O)NCCOC)nc2scc(-c3ccco3)c2c1=O | i | 32* | -1 | -2 | -2 | 42* | 82*
O=C(CN1C(=O)S/C(=C\C=C\c2ccccc2)C1=O)Nc1ccc(O)cc1 | i | 30* | 15 | -2 | 2 | 12 | 3
CC(C)[C@H](NS(=O)(=O)c1ccccc1)C(=O)OCC(=O)N1N=C(c2ccc(Cl)cc2)CC1c1ccco1 (stereo not given in full) | i | 24* | -21 | 1 | -2 | 48* | 56*
CCCCC(=O)Nc1cccc(C(=O)Nc2ccccc2C(=O)O)c1 | i | 95* | -2 | -19 | -3 | 3 | 1
CCC(C)(C)NC(=O)c1ccc(Sc2nncn2C)c([N+](=O)[O-])c1 | i | 3 | -9 | -4 | -1 | . | .
CC1C/C(=C/c2ccncc2)C(=O)/C(=C/c2ccncc2)C1 (stereo not given) | i | 96* | 3 | 6 | ? | 103* | 106*
O=C(NCCCN1CCOCC1)c1ccc(S(=O)(=O)Nc2ccccc2F)cc1 | i | 10 | -7 | . | -1 | . | .
